Reference: article PMC11062922 (Nature Chemical Biology, 2023)
Like-named read-outs stand apart in the source and are kept apart here.

What was measured:
PLK4 = conditions: read-out: apparent Kd, n = 1
PRKAA2 = conditions: read-out: apparent Kd, n = 1

With Lestaurtinib the potency estimated from few doses (PLK4; compound concentrations:100 nM and 1000 nM (sheet 'Lestaurtinib' of Supplementary Table 1),run:Lestaurtinib_02768_R1,Plate:MR028) was 51.6 nM, the potency estimated from few doses (PLK4; compound concentrations:100 nM and 1000 nM (sheet 'Lestaurtinib' of Supplementary Table 1),run:Lestaurtinib_02768_R2,Plate:MR028) was 61.6 nM and the potency estimated from few doses (PLK4; compound concentrations:100 nM and 1000 nM (sheet 'Lestaurtinib' of Supplementary Table 1),run:Lestaurtinib_02768_R3,Plate:MR028) was 74.4 nM. The potency estimated from few doses (PLK4; compound concentrations:100 nM and 1000 nM (sheet 'Lestaurtinib' of Supplementary Table 1),run:Lestaurtinib_02795_R1,Plate:MR022) was 55.3 nM, the potency estimated from few doses (PLK4; compound concentrations:100 nM and 1000 nM (sheet 'Lestaurtinib' of Supplementary Table 1),run:Lestaurtinib_02795_R2,Plate:MR022) was 63.4 nM and the potency estimated from few doses (PLK4; compound concentrations:100 nM and 1000 nM (sheet 'Lestaurtinib' of Supplementary Table 1),run:Lestaurtinib_02802_R1,Plate:MR029) was 73 nM. For the same substance, the potency estimated from few doses (PLK4; compound concentrations:100 nM and 1000 nM (sheet 'Lestaurtinib' of Supplementary Table 1),run:Lestaurtinib_02802_R2,Plate:MR029) was 83.4 nM, the potency estimated from few doses (PLK4; compound concentrations:100 nM and 1000 nM (sheet 'Lestaurtinib' of Supplementary Table 1),run:Lestaurtinib_02802_R3,Plate:MR029) was 32.3 nM and the potency estimated from few doses (PLK4; compound concentrations:100 nM and 1000 nM (sheet 'Lestaurtinib' of Supplementary Table 1),run:Lestaurtinib_02896_R1,Plate:MR030) was 78.3 nM. The potency estimated from few doses (PLK4; compound concentrations:100 nM and 1000 nM (sheet 'Lestaurtinib' of Supplementary Table 1),run:Lestaurtinib_02896_R3,Plate:MR030) was 80.6 nM, the potency estimated from few doses (PLK4; compound concentrations:100 nM and 1000 nM (sheet 'Lestaurtinib' of Supplementary Table 1),run:Lestaurtinib_03172_R1,Plate:MR031) was 67.3 nM and the potency estimated from few doses (PLK4; compound concentrations:100 nM and 1000 nM (sheet 'Lestaurtinib' of Supplementary Table 1),run:Lestaurtinib_03172_R3,Plate:MR031) was 72.8 nM. It also gave a potency estimated from few doses (PLK4; compound concentrations:100 nM and 1000 nM (sheet 'Lestaurtinib' of Supplementary Table 1),run:Lestaurtinib_03252_R1,Plate:MR032) of 64.8 nM, a potency estimated from few doses (PLK4; compound concentrations:100 nM and 1000 nM (sheet 'Lestaurtinib' of Supplementary Table 1),run:Lestaurtinib_03252_R2,Plate:MR032) of 23.9 nM and a potency estimated from few doses (PLK4; compound concentrations:100 nM and 1000 nM (sheet 'Lestaurtinib' of Supplementary Table 1),run:Lestaurtinib_03260_R2,Plate:MR033) of 63.7 nM. For the same substance, the potency estimated from few doses (PLK4; compound concentrations:100 nM and 1000 nM (sheet 'Lestaurtinib' of Supplementary Table 1),run:Lestaurtinib_03260_R3,Plate:MR033) was 78.5 nM, the potency estimated from few doses (PRKAA2; compound concentrations:100 nM and 1000 nM (sheet 'Lestaurtinib' of Supplementary Table 1),run:Lestaurtinib_02339_R1,Plate:MR001) was 963 nM and the potency estimated from few doses (PRKAA2; compound concentrations:100 nM and 1000 nM (sheet 'Lestaurtinib' of Supplementary Table 1),run:Lestaurtinib_02339_R3,Plate:MR001) was 953 nM. For the same substance, the potency estimated from few doses (PRKAA2; compound concentrations:100 nM and 1000 nM (sheet 'Lestaurtinib' of Supplementary Table 1),run:Lestaurtinib_02364_R1,Plate:MR002) was 713 nM, the potency estimated from few doses (PRKAA2; compound concentrations:100 nM and 1000 nM (sheet 'Lestaurtinib' of Supplementary Table 1),run:Lestaurtinib_02364_R2,Plate:MR002) was 541 nM and the potency estimated from few doses (PRKAA2; compound concentrations:100 nM and 1000 nM (sheet 'Lestaurtinib' of Supplementary Table 1),run:Lestaurtinib_02364_R3,Plate:MR002) was 553 nM. It also gave a potency estimated from few doses (PRKAA2; compound concentrations:100 nM and 1000 nM (sheet 'Lestaurtinib' of Supplementary Table 1),run:Lestaurtinib_02367_R1,Plate:MR003) of 1320 nM, a potency estimated from few doses (PRKAA2; compound concentrations:100 nM and 1000 nM (sheet 'Lestaurtinib' of Supplementary Table 1),run:Lestaurtinib_02367_R3,Plate:MR003) of 892 nM and a potency estimated from few doses (PRKAA2; compound concentrations:100 nM and 1000 nM (sheet 'Lestaurtinib' of Supplementary Table 1),run:Lestaurtinib_02381_R1,Plate:MR004) of 1400 nM. It also gave a potency estimated from few doses (PRKAA2; compound concentrations:100 nM and 1000 nM (sheet 'Lestaurtinib' of Supplementary Table 1),run:Lestaurtinib_02381_R2,Plate:MR004) of 954 nM, a potency estimated from few doses (PRKAA2; compound concentrations:100 nM and 1000 nM (sheet 'Lestaurtinib' of Supplementary Table 1),run:Lestaurtinib_02381_R3,Plate:MR004) of 761 nM and a potency estimated from few doses (PRKAA2; compound concentrations:100 nM and 1000 nM (sheet 'Lestaurtinib' of Supplementary Table 1),run:Lestaurtinib_02407_R1,Plate:MR005) of 755 nM. It also gave a potency estimated from few doses (PRKAA2; compound concentrations:100 nM and 1000 nM (sheet 'Lestaurtinib' of Supplementary Table 1),run:Lestaurtinib_02407_R3,Plate:MR005) of 722 nM, a potency estimated from few doses (PRKAA2; compound concentrations:100 nM and 1000 nM (sheet 'Lestaurtinib' of Supplementary Table 1),run:Lestaurtinib_02422_R3,Plate:MR006) of 74.8 nM and a potency estimated from few doses (PRKAA2; compound concentrations:100 nM and 1000 nM (sheet 'Lestaurtinib' of Supplementary Table 1),run:Lestaurtinib_02437_R2,Plate:MR007) of 616 nM. The potency estimated from few doses (PRKAA2; compound concentrations:100 nM and 1000 nM (sheet 'Lestaurtinib' of Supplementary Table 1),run:Lestaurtinib_02437_R3,Plate:MR007) was 56.5 nM, the potency estimated from few doses (PRKAA2; compound concentrations:100 nM and 1000 nM (sheet 'Lestaurtinib' of Supplementary Table 1),run:Lestaurtinib_02438_R1,Plate:MR008) was 857 nM and the potency estimated from few doses (PRKAA2; compound concentrations:100 nM and 1000 nM (sheet 'Lestaurtinib' of Supplementary Table 1),run:Lestaurtinib_02443_R3,Plate:MR009) was 792 nM. It also gave a potency estimated from few doses (PRKAA2; compound concentrations:100 nM and 1000 nM (sheet 'Lestaurtinib' of Supplementary Table 1),run:Lestaurtinib_02473_R1,Plate:MR010) of 730 nM, a potency estimated from few doses (PRKAA2; compound concentrations:100 nM and 1000 nM (sheet 'Lestaurtinib' of Supplementary Table 1),run:Lestaurtinib_02473_R2,Plate:MR010) of 941 nM and a potency estimated from few doses (PRKAA2; compound concentrations:100 nM and 1000 nM (sheet 'Lestaurtinib' of Supplementary Table 1),run:Lestaurtinib_02473_R3,Plate:MR010) of 799 nM. It also gave a potency estimated from few doses (PRKAA2; compound concentrations:100 nM and 1000 nM (sheet 'Lestaurtinib' of Supplementary Table 1),run:Lestaurtinib_02482_R1,Plate:MR011) of 788 nM, a potency estimated from few doses (PRKAA2; compound concentrations:100 nM and 1000 nM (sheet 'Lestaurtinib' of Supplementary Table 1),run:Lestaurtinib_02482_R2,Plate:MR011) of 508 nM and a potency estimated from few doses (PRKAA2; compound concentrations:100 nM and 1000 nM (sheet 'Lestaurtinib' of Supplementary Table 1),run:Lestaurtinib_02482_R3,Plate:MR011) of 568 nM. The potency estimated from few doses (PRKAA2; compound concentrations:100 nM and 1000 nM (sheet 'Lestaurtinib' of Supplementary Table 1),run:Lestaurtinib_02487_R1,Plate:MR012) was 422 nM, the potency estimated from few doses (PRKAA2; compound concentrations:100 nM and 1000 nM (sheet 'Lestaurtinib' of Supplementary Table 1),run:Lestaurtinib_02487_R3,Plate:MR012) was 679 nM and the potency estimated from few doses (PRKAA2; compound concentrations:100 nM and 1000 nM (sheet 'Lestaurtinib' of Supplementary Table 1),run:Lestaurtinib_02496_R1,Plate:MR013) was 702 nM.
